Screening results deposited in PubChem BioAssay by Center for Chemical Genomics, University of Michigan.
Compounds with a hit are over-represented: about 0.9% of the library has one in this group of screens.
CDC25B CDK2 inh = human CDC25B-CDK2/CyclinA binding inhibition; HTRF CDC25B-CDK2/CyclinA binding, anti-His/anti-Flag; active compounds read high; z-score (concentration not given with the values); hit rate 0.72% among 94,000; AID 1259370; in the data active = z-score above about 3.2
HIV TAR-Tat = HIV-1 TAR-Tat binding disruption | HIV-1 TAR RNA, Tat peptide displacement FRET; active compounds read high | z-score (concentration not given with the values) | hit rate 0.6% among 100,000; active = z-score of 3 or more in at least 2 runs
Each line names hits and unclear results; the compound was inactive in the other large screens.

Cc1noc2ncnc(N3CCC(C(=O)N4CCN(c5ncccn5)CC4)CC3)c12	none (no result: CDC25B CDK2 inh)
Cc1cccn2c(=O)c(C(=O)NC(c3ccccc3)c3ccccc3)c(O)nc12	none
Nc1ccc2nc(SCC(=O)c3ccc(Br)cc3)sc2c1	none
O=C(CCCn1c2ccccc2c2cn[nH]c(=O)c21)NCCCN1CCCCC1	none
O=C1c2ccccc2C(=O)c2c1oc(C(F)(F)F)c2C(=O)c1ccc2ccccc2c1	CDC25B CDK2 inh 9.29 (no result: HIV TAR-Tat)
CCOC(=O)c1c(C)oc2c1c1c(c3ccccc32)OCN(CC2CCCO2)C1 (centres undefined)	CDC25B CDK2 inh 17
O=c1c(O)c(-c2cc(O)c(O)c(O)c2)oc2cc(O)ccc12	HIV TAR-Tat 18.5 (no result: CDC25B CDK2 inh)
CCC(Cn1nnc2ccccc2c1=O)NC(=O)NCc1ccccc1 (centres undefined)	none
COc1cccc(CNCc2noc3ccccc23)c1	none (no result: CDC25B CDK2 inh)
CCSCCOC(=O)C1=C(C)NC2=C(C(=O)C(C(=O)OC)C(C)C2)C1c1ccc2ccccc2c1 (centres undefined)	none
CC1(C)N([O-])C2=C(c3ccccc3C2=O)[N+](=O)C1(C)C	CDC25B CDK2 inh 16.8 (no result: HIV TAR-Tat)
Cn1cc2c(=O)[nH]nnc2n1	none (no result: HIV TAR-Tat)
O=c1cc(CSc2ccc(Cl)cc2)nc2sc(-c3ccco3)nn12	none
COc1ccc(-c2nnc(SCC(=O)c3ccccc3)n2C)cc1OC	none (no result: CDC25B CDK2 inh)
C[C@](N)(Cc1ccc(O)c(O)c1)C(=O)O	HIV TAR-Tat 25.7
CCOC(=O)c1ccc2c(c1)[C@@H]1C=CC[C@@H]1[C@H](c1ccc(C(=O)OC)cc1)N2	none
CC(=O)Oc1ccc(C2Nc3ccc(C)cc3C3C=CCC32)c(OC(C)=O)c1 (centres undefined)	none
CC(O)c1nc2ccc(-c3ccc4nc(C(C)O)[nH]c4c3)cc2[nH]1 (centres undefined)	CDC25B CDK2 inh 6.85
CN(C)c1cc(NCCN2CCCCC2)c2c3c(onc13)-c1ccccc1C2=O	none
CC(C)Nc1cc(N2CCN(C)CC2)c2noc3c2c1C(=O)c1ccccc1-3	HIV TAR-Tat 9.65
Cc1ccc(S(=O)(=O)n2ncc(Sc3ccc(Cl)cc3)c2C)cc1	none (no result: HIV TAR-Tat)
Cc1onc(-c2ccccc2)c1NC(=O)Nc1ccccc1N1CCOCC1	none (no result: HIV TAR-Tat)
Nc1ccc(-c2nc3ccc(N)cc3s2)cc1	none
CC(C)(C)c1ccc(Cn2c(CO)nc3ccccc32)cc1	none
CCOC(=O)C1=C(C)Nc2nc(SC)nn2C1c1ccccc1Cl (centres undefined)	none
Cc1cc(C)cc(-n2nnc(-c3nc(-c4cccs4)no3)c2N)c1	none (no result: CDC25B CDK2 inh)
Cc1c(C(=O)O)sc2ncnc(NC(C)C)c12	none (no result: CDC25B CDK2 inh)
COCC1=CC2CC(C1)C[B-]1(C2)Oc2cccc3ccc[n+]1c23 (centres undefined)	CDC25B CDK2 inh 5.2 (no result: HIV TAR-Tat)
COc1ccc(OCCN[C@H]2CS(=O)(=O)C[C@@H]2S(=O)(=O)c2ccc(F)cc2)cc1	none
CN1C(C(=O)NCc2ccc(F)cc2)=CC(c2ccc(F)cc2)=NS1(=O)=O	none
Cc1cc2c(cc3c(SCC(=O)Nc4ccccc4F)nncn32)o1	none (no result: CDC25B CDK2 inh)
C=CCN1C(=O)C2(c3ccccc31)c1c(oc3cc(C)c(C)cc3c1=O)C(=O)N2CC1CCCO1 (centres undefined)	none
CCCCN1C(=O)C(O)(CC(=O)c2ccc(C(C)C)cc2)c2ccccc21 (centres undefined)	none
CC(C)Nc1cc(N2CCCCC2)c2noc3c2c1C(=O)c1ccccc1-3	none
O=C(Nc1nonc1-c1ccc(Cl)cc1)c1ccccc1Br	none
O=c1cc(COc2ccc(Cl)cc2)nc2sc(-c3ccco3)nn12	HIV TAR-Tat 35.7
CC1CCCN(c2cc(NC(C)C)c3c4c(onc24)-c2ccccc2C3=O)C1 (centres undefined)	none
N#Cc1nc(/C=C/c2cccs2)oc1N1CCC(Cc2ccccc2)CC1	none
Cn1c(=O)n(Cc2ccco2)c(=O)c2sc3ccccc3c21	none
CSc1cccc(NC(=O)CSc2nc(-c3ccco3)nc3cc(=O)[nH]n23)c1	none (no result: CDC25B CDK2 inh)
CN(Cc1ccccc1)C(=O)CSc1nc(-c2ccccc2)nc2cc(=O)[nH]n12	HIV TAR-Tat 10 (no result: CDC25B CDK2 inh)
O=S1(=O)C[C@H](NCc2ccccc2)[C@@H](S(=O)(=O)c2ccccc2)C1	none
Cc1cc(C)c2c(=O)cc(C(=O)Nc3sc4c(c3C(=O)NCc3ccco3)CCC4)oc2c1	CDC25B CDK2 inh 4.01
O=C(NCc1ccco1)c1cc2c(s1)-c1ccccc1OC2	none
Cc1nc(-c2cccs2)c(CC(=O)Nc2ccc(N3CCCC3)cc2)s1	CDC25B CDK2 inh 12
COc1ccccc1NC(=O)N1c2ccccc2NC2=C(C(=O)CCC2)C1c1cccs1 (centres undefined)	none (no result: CDC25B CDK2 inh)
Cc1c(C(=O)O)sc2ncnc(Nc3ccc(F)cc3)c12	HIV TAR-Tat 25.2 (no result: CDC25B CDK2 inh)
O=C(O)c1cc(-c2ccco2)nc2ccc(Br)cc12	HIV TAR-Tat 6.36 (no result: CDC25B CDK2 inh)
NS(=O)(=O)c1ccc(CCNC(=O)CCN2C(=O)c3cccnc3C2=O)cc1	none (no result: HIV TAR-Tat)
O=C(NC(NC(=S)Nc1cccc2ccccc12)C(Cl)(Cl)Cl)c1ccccc1F (centres undefined)	CDC25B CDK2 inh 5.27 (no result: HIV TAR-Tat)
O=C(O)c1ccc2c(c1)C1C=CCC1C(c1ccc(F)cc1)N2 (centres undefined)	HIV TAR-Tat 10.4
O=C1c2ccccc2-c2onc3c(N4CCCCC4)cc(NCCN4CCCC4)c1c23	none
Cc1ccc(Nc2cc(C)nc(-n3cc([N+](=O)[O-])cn3)n2)cc1	none (no result: CDC25B CDK2 inh)
CC(Cc1ccc(O)c(O)c1)C(C)Cc1ccc(O)c(O)c1 (centres undefined)	HIV TAR-Tat 6.2 (no result: CDC25B CDK2 inh)
Cc1noc(-c2ccccc2)c1NC(=O)NCC1COc2ccccc2O1 (centres undefined)	CDC25B CDK2 inh 7 (no result: HIV TAR-Tat)
CCCCN1CCS(=O)(=O)c2c(Cl)c(N3CCOCC3)nc(Oc3ccc(F)cc3)c21	none
O=C(Nc1nn2c(-c3ccco3)nnc2s1)c1ccc(F)cc1	none
Cc1ccc(CNS(=O)(=O)c2ccc(-c3ccno3)s2)cc1	none (no result: CDC25B CDK2 inh)
N#Cc1cc(-c2ccccc2)oc1NC(=O)c1cccs1	none (no result: HIV TAR-Tat)
N[C@@H](Cc1ccc(O)c(O)c1)C(=O)O	HIV TAR-Tat 24
Cc1ccccc1-c1noc(-c2nnn(-c3cccc(F)c3)c2C)n1	none (no result: CDC25B CDK2 inh)
Nc1n[nH]c2cc(=O)[nH]c(O)c12	none (no result: HIV TAR-Tat)
CCS(=O)(=O)N1CCCc2ccc(NS(=O)(=O)c3cc(OC)ccc3OC)cc21	none (no result: CDC25B CDK2 inh)
COC(=O)c1sccc1S(=O)(=O)NNC(=O)c1ccc([N+](=O)[O-])cc1	none (no result: HIV TAR-Tat)
COC(=O)c1ccc(C(=O)OC)c(NC(=O)NC2(C(F)(F)F)Oc3ccccc3O2)c1	none (no result: HIV TAR-Tat)
Cn1c(=O)n(C/C=C/c2ccccc2)c(=O)c2c1nc1n2CCN1c1ccc(F)cc1	HIV TAR-Tat 11.5 (no result: CDC25B CDK2 inh)
